Test results: PubChem BioAssay AID504707 (The Scripps Research Institute Molecular Screening Center, 2011)
Hit rate of the full screen: of about 340,000 compounds, about 280 (0.082%) were called active. The list comes from a sample in which actives are over-represented; it also holds similar structures and randomly drawn compounds. Values without a mark were called inactive.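 The calls were made as follows: active = percent activation above the mean of all tested compounds plus 3 SD (cut at about 19% in these data); inactive = the rest.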

Target: cAMP-dependent protein kinase type I-alpha regulatory subunit (Bos taurus) + cAMP-dependent protein kinase catalytic subunit beta (Mus musculus) (UniProt P00514+P68181)
Test: compounds dissociating PKAc from R1A subunit – biochemical, fluorescence polarization, Cy5-IP20, bovine R1A, mouse PKAc, primary screen (AID 504707);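 also: higher means more PKAc released from R1A so a rise in polarization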
Conditions: PKA-R1A dissociation, at 11.4 µM, stronger effect = higher value, scaled: DMSO 0%, 113 µM cGMP 100%

SMILES | activation
C[C@@H]1CN([C@H](C)CO)S(=O)(=O)c2ccc(C#CC3CCCCC3)cc2O[C@H]1CN(C)C(=O)Cc1ccncc1 | -5.17%
CSc1ncnc2c1ncn2CCCNCc1ccco1 | -1.79%
O=C(NCC(F)(F)F)c1ccc(S(=O)(=O)NCCc2ccc3c(c2)OCCO3)cc1 | -0.03%
COCCNC(=O)CSc1nc(N)c(NC(=O)c2ccco2)c(=O)[nH]1 | 5.93%
Cc1ccn(C(CC(=O)c2ccc(Br)cc2)C(=O)O)n1 (stereo not given) | -7.77%
COc1ccc(N)cc1NC(=O)CN1CCOCC1 | 8.37%
Cc1cc(/C=C2/SC(=O)N(CC(=O)N3CCCC3)C2=O)c(C)n1C | -2.71%
CC(C)CCNc1nc(N2CCCC2)c2c(c1C#N)CCN(C)C2 | 6.18%
CC1=C(C(=O)Nc2cccc(C(=O)NCC(C)c3ccccc3)c2)SCCO1 (stereo not given) | 9.58%
COc1ccc(C=C2CCC3C(CCCC34OCCO4)C2=O)cc1 (stereo not given) | -11.2%
Cc1ccnc(SC2CC(=O)N(c3ccccc3)C2=O)n1 (stereo not given) | 8.38%
O=C(Nc1ccc(Cl)cn1)c1ccccc1-c1ccccc1 | -2.35%
O=C(NCCOc1ccccc1)c1ccccc1F | -12.1%
CSCCC1NC(=O)N(CC(=O)Nc2cccc(S(=O)(=O)N3CCCCCC3)c2)C1=O (stereo not given) | 4.33%
CC1=C(C(=O)N(C)C)CC(CC(=O)NCCc2ccccn2)C(=O)N1CCC1=CCCCC1 (stereo not given) | 3.98%
COc1cccc(NC(=O)Nc2ccc(F)cc2)c1 | 9.12%
CN(C)c1ccc(NC(=O)CSc2n[nH]c(-c3ccco3)n2)cc1 | 7.46%
CCc1cc(C(=O)N(CC)CC(=O)Nc2c(F)cccc2F)sc1C | 2.41%
Cc1cccc(NS(=O)(=O)c2cc(Cl)ccc2Cl)n1 | -4.38%
COc1ccc(C(=O)Nc2ccc(-n3nncc3C(C)(C)C)cc2)cc1 | -6.01%
Cc1cccn2c(=O)c3cc(C(=O)NCCN4CCOCC4)c(=N)n(Cc4cccnc4)c3nc12 | 5.89%
CC1CN(C(=O)c2cccc(NS(=O)(=O)c3ccc(Br)cc3)c2)CC(C)O1 (stereo not given) | -7.05%

SMILES | activation
CCOC(=O)C1CCN(C(=O)c2ccc3c(=O)n4nc(Nc5ccccc5CC)sc4nc3c2)CC1 | -0.99%
O=C(CCCN1C(=O)C(c2ccccc2)Oc2cccnc21)Nc1ccccc1Br (stereo not given) | -1.04%
CN1CCN(S(=O)(=O)c2cccc(C(=O)Nc3sccc3C#N)c2)CC1 | -12.1%
Cc1ccc2nsnc2c1NC(=O)c1ccccc1[N+](=O)[O-] | -6.39%
CCc1nc2c(=O)[nH]cnc2o1 | 12.2%
Cc1ccccc1OS(=O)(=O)c1cccc([N+](=O)[O-])c1 | 15.6%
CCOc1ccc(C(=O)Nc2ccc(S(=O)(=O)Nc3cc(C)on3)cc2)cc1 | 3.9%
Cc1cccc(S(=O)(=O)N(C)C[C@H]2OCc3cnnn3CCCC(=O)N([C@@H](C)CO)C[C@H]2C)c1 | 7.92%
CC(C)NC(=O)Nc1ccc2c(c1)C(=O)N([C@H](C)CO)C[C@H](C)[C@@H](CN(C)Cc1ccc(C(F)(F)F)cc1)OCCCC[C@@H](C)O2 | 3.01%
O[C@@H]1C[C@H](c2ccccc2)N(Cc2cccs2)C[C@H]1n1cc(C2CC2)nn1 | 8.01%
Cc1cccc(C(=O)OCC(=O)Nc2sccc2C(N)=O)c1C | 3.56%
CC(=O)N1CCc2cc(S(=O)(=O)NC3CCCCC3)ccc21 | 5.76%
Cc1ccc(S(=O)(=O)N2C[C@H]3C(=O)C[C@@H](c4cccc5ccccc45)N(S(=O)(=O)c4ccc(C)cc4)[C@H]3C[C@H]2c2ccc(Cl)cc2)cc1 | 1.48%
CCn1c(SCC(=O)N(C)C2CCS(=O)(=O)C2)nnc1-c1cccs1 (stereo not given) | 0.15%
COc1ccc(S(=O)(=O)N2CCC(C(=O)NCCC(=O)NCCc3cccc(F)c3)CC2)cc1 | -4.12%
CC1(C)NC(=O)N(CC(=O)Nc2ccc(-c3ccccc3)cc2)C1=O | -8.93%
CCC(=O)N1CCc2cc(S(=O)(=O)CCC(=O)N3CCN(c4ccccc4F)CC3)ccc21 | 2.69%
Cc1ccc(S(=O)(=O)N(CCc2ccccc2)c2ccc3c(c2)C2CC3CCN2C(=O)OCc2ccccc2)cc1 (stereo not given) | -0.4%
C[C@H](CO)N1C[C@H](C)[C@@H](CN(C)Cc2ccc3c(c2)OCO3)OCc2cnnn2CCCC1=O | -8.89%
Cc1ccc(S(=O)(=O)N2CCOCC2)cc1NC(=O)c1ccncc1 | -4.48%
O=S1(=O)CCN(C2CCCCCCCCCCC2)CC1 | 7.32%
COc1ccccc1N1CC(C(=O)Nc2nnc(SCC(=O)NCC3CCCO3)s2)CC1=O (stereo not given) | 0.23%

SMILES | activation
Cc1ccc([C@H]2N[C@]3(CCCN(Cc4ccccc4)C3=O)[C@H]3C(=O)N(Cc4ccccc4)C(=O)[C@@H]23)cc1 | 3.96%
CNC(=O)C[C@H]1C(=O)N(c2ccc(OC)cc2)C[C@@H]1Cc1ccccc1 | -2.17%
COc1ccc(C(CNC(=O)CSc2ccccc2)N2CCOCC2)cc1 (stereo not given) | -7.96%
Cn1ncc2c(NNC(=O)Cc3cccc4ccccc34)ncnc21 | -20.9%
Cn1c(CCN2CCN(c3ccccn3)CC2)nc2cc(NS(=O)(=O)c3ccc(F)cc3)ccc21 | -5.08%
CCN1CCN(CCNC(=O)c2ccc3c(c2)NC(=O)/C(=C\c2cccc(Cl)c2)S3)CC1 | -8.75%
NC(CSC(c1ccccc1)(c1ccccc1)c1ccc(-c2ccccc2)cc1)C(=O)O (stereo not given) | -6.56%
COc1cccc(NC(=O)N(C)C[C@@H]2Oc3ncc(Br)cc3C(=O)N([C@@H](C)CO)C[C@H]2C)c1 | -5.28%
Cc1ccc(S(=O)(=O)/N=C2\C=C(NS(=O)(=O)c3ccc(C)cc3)C(=O)c3ccccc32)cc1 | -6.85%
CC(C)n1ncc2c(C(=O)N3CCN(Cc4cccs4)CC3)cc(C3CC3)nc21 | 1.11%
CC1=C(C(=O)N2CCOCC2)CC(CC(=O)NCCN2CCOCC2)C(=O)N1CCC1=CCCCC1 (stereo not given) | -5.53%
COn1c(=O)c(=O)n(OC)c2ccccc21 | -14.3%
O=C(COC(=O)c1cccc(Cl)c1Cl)NC1CCCCCC1 | -4.58%
C[C@H]1CN(c2ccc(Br)cc2)C(=O)[C@@H]1CC(=O)Nc1ccc(Br)cc1 | -2.37%
CN(Cc1c(F)cccc1Cl)C(=O)COC(=O)Cn1cnc2ccccc2c1=O | 0.6%
C[C@@H]1CN([C@H](C)CO)C(=O)CCCn2cc(nn2)CO[C@H]1CN(C)S(=O)(=O)c1ccc(Oc2ccccc2)nc1 | -8.71%
Cc1csc(SCC(=O)Nc2ccc(C)c(S(=O)(=O)N(C)C)c2)n1 | -1.19%
CCC(Oc1ccccc1C)C(=O)Nc1ccc(S(=O)(=O)Nc2cc(C)on2)cc1 (stereo not given) | 20.4% (active)
CCc1ccccc1OCC(=O)Nc1nnc(C2CC2)s1 | 8.59%
CC(=O)Nc1ccc2c3c(ccc([N+](=O)[O-])c13)CC2 | 1.42%
COc1ccc(CN2C(=O)C(CC(=O)NCCCCc3ccccc3)CC(C(=O)N3CCOCC3)=C2C)cc1 (stereo not given) | -0.11%
C[C@@H]1CN([C@@H](C)CO)S(=O)(=O)c2ccc(-c3ccc(C(=O)N(C)C)cc3)cc2O[C@@H]1CN(C)Cc1ccccc1C(=O)O | -3.75%

SMILES | activation
O=C(c1ccc(N2CCCC2=O)cc1)N1CCN(c2ccc(C(F)(F)F)cc2[N+](=O)[O-])CC1 | 0.5%
O=C(NCc1nnnn1-c1ccc(Cl)cc1)c1ccc2c(c1)OCO2 | 4.42%
COCC(=O)N(C)C[C@H]1Oc2cc(Br)ccc2S(=O)(=O)N([C@H](C)CO)C[C@H]1C | -4.65%
CC1CCC2(CC1)NC(=O)N(CC(=O)NCc1ccco1)C2=O (stereo not given) | -3.37%
CCCCCCNC(=O)O[C@]12C[C@@H](C(=O)OC)[C@@H](C(=O)OC)C[C@@]1(O)CN(S(=O)(=O)c1ccc(C)cc1)C2 | -13.7%
CCN(CC)C(=O)C1=C(C)N(Cc2ccc(C(C)(C)C)cc2)C(=O)C(CC(=O)NCc2cccc3ccccc23)C1 (stereo not given) | -15.8%
Cn1nnnc1NCc1ccc(Cl)c(Cl)c1 | -9.38%
CCC(C)C1(C2CCCC2)NC(=O)NC1=O (stereo not given) | -4.54%
CCOC(=O)C1(O)CC(C)=NN1C(=O)c1cccc(Br)c1 (stereo not given) | -8.67%
CCc1nnc(NC(=O)c2ccco2)s1 | -1.79%
NS(=O)(=O)c1ccc(CNC(=O)c2cc(S(=O)(=O)N3CCOCC3)ccc2N2CCCC2)cc1 | -1.96%
Cc1ccc(CCNC(=O)CN2C(=O)CSc3ccc(S(=O)(=O)N4CCOCC4)cc32)cc1 | -7.23%
COc1ccc(S(=O)(=O)N2CCC(C(=O)NCCC(=O)Nc3ccccc3OC)CC2)cc1 | -8.6%
COc1ccc(S(=O)(=O)N(C)C[C@H]2OCc3cnnn3CCCC(=O)N([C@H](C)CO)C[C@H]2C)cc1 | 9.03%
CN(C)C(CNC(=O)c1cccc(S(=O)(=O)N2CCc3ccccc3C2)c1)c1ccccc1 (stereo not given) | -0.91%
COc1ccc(NC(=O)c2cc(=O)[nH]c3ccccc23)cc1S(=O)(=O)N1CCOCC1 | 3.45%
CCCCCC(=O)N1C[C@H](O)[C@@H](n2cc(COC(=O)c3ccccc3)nn2)C[C@@H]1c1ccc(C)cc1 | 1.28%
CC(=O)Nc1ccc(C=CC(=O)c2ccc([N+](=O)[O-])cc2)cc1 | 4.15%
COCOCCn1cc(CN2CCS(=O)(=O)N(Cc3ccc(-c4ccccc4)cc3)C(CC(C)C)C2=O)nn1 (stereo not given) | -7.1%
